Experimental data from PubChem BioAssay AID686979 (National Center for Advancing Translational Sciences (NCATS), 2013).
“And” between values parts separate entries of the source, which are not always exact repeats. Equal entries are not always repeated. The whole screen tested about 420,000 compounds, of which about 50,000 (12%) were called active. Inconclusive results (about 26%) are left out. Calls come from the whole dose curve; as a rule, active = well fitted inhibition curve with a large enough effect; inconclusive = small, poorly fitted or top-dose-only effect; inactive = flat fitted curve, though single readings scatter. Many of the other results were omitted from the sample, so actives are more common in it than they were. A structure can be active in one record and inactive in another. Where a SMILES comes first, the peptide text is derived from it. [ ]: non-standard residue; d: D form. The star is where a group is joined. PhAc = O=C(Cc1ccccc1)*

Assay: qHTS for Inhibitors of human tyrosyl-DNA phosphodiesterase 1 (TDP1): qHTS in cells in presence of CPT; note: nearly all actives have a fitted effect of over 55% in size
Details: chicken DT40 Tdp1-/-;hTDP1 cells + 20 nM CPT, ATP luminescence, 48 h; series mostly up to 46.2 µM; activity change, negative = growth inhibition: at the top concentration
In short: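 Chicken DT40 Tdp1-/- cells complemented with human TDP1, 400 cells/well, exposed to compounds plus 20 nM camptothecin for at least 48 h at 37 C; viability read as ATP content by CellTiter-Glo luminescence.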
% is set by controls: 0 for no effect and ±100 for the full control effect; potency is the fitted concentration of half-maximal effect.

Q: With CCN(CC)C(=O)Cn1cc(S(=O)(=O)CC(=O)NCc2ccc3c(c2)OCO3)c2ccccc21 as the compound, how does the “activity change, negative = growth inhibition” value read?
A: -2.09% (inactive)

Q: With N#CC1=C(N)Oc2[nH]c(=S)[nH]c(=O)c2C12C(=O)Nc1ccccc12 (stereo not given) as the compound, how does the “activity change, negative = growth inhibition” value read?
A: -39.3% (inactive)

Q: For CCCCN(CCCC)CCNC(=O)CN1C(=O)COc2ccc(S(=O)(=O)N3CCOCC3)cc21, which “activity change, negative = growth inhibition” value is on record?
A: -27.9% (inactive)

Q: Which “activity change, negative = growth inhibition” value does the source give for Cc1nc2ccc(N)nc2nc1C here?
A: 1.9% (inactive)

Q: Which “activity change, negative = growth inhibition” value does the source give for COc1ccccc1OCC(=O)Nc1ccccc1C(=O)NC1CC1 here?
A: 17% (inactive)

Q: With O=C(Nc1cccc2cccnc12)c1cccc(Cl)c1 as the compound, how does the “activity change, negative = growth inhibition” value read?
A: -16.5% (inactive)

Q: For CCC(Cc1ccccc1)NC(=O)C1CCCCC1 (stereo not given), which “activity change, negative = growth inhibition” value is on record?
A: -15.5% (inactive)

Q: With O=C(OCC(=O)N1CCN(C(=O)c2ccco2)CC1)c1ccc(Cl)c(Cl)c1 as the compound, how does the “activity change, negative = growth inhibition” value read?
A: -19.4% (inactive)

Q: Which “activity change, negative = growth inhibition” value does the source give for O=C(NCCCn1ccnc1)c1ccccc1F here?
A: 12% (inactive)

Q: With NC(=O)c1ccccc1N=Cc1ccc2ccccc2c1 as the compound, how does the Potency read?
A: 20.6 µM (active)

Q: Which “activity change, negative = growth inhibition” value does the source give for COc1ccc(C(c2nnnn2Cc2cccs2)N2CCN(c3ccccc3)CC2)cc1OC (stereo not given) here?
A: 2.77% (inactive)

Q: For Cc1cccc(C(C)C)c1NC(=O)COC(=O)C1CC(=O)N(Cc2ccccc2)C1 (stereo not given), which “activity change, negative = growth inhibition” value is on record?
A: -15.7% (inactive)

Q: Which Potency does the source give for CCOc1ccc(N(Cc2ccccc2)C(=O)c2nc(S(C)(=O)=O)ncc2Cl)cc1 here?
A: 0.58 µM (active)

Q: Which “activity change, negative = growth inhibition” value does the source give for COc1ccc(CCN2C(=O)C3CC=C(C)CC3C2=O)cc1OC (stereo not given) here?
A: -29.7% (inactive)

Q: With CCCc1cc(=O)[nH]c(SCC(=O)N2CCN(S(=O)(=O)c3ccc(C)cc3C)CC2)n1 as the compound, how does the “activity change, negative = growth inhibition” value read?
A: -5.18% (inactive)

Q: For COc1cccc(OC)c1C(=O)NC(=S)NCc1ccco1, which “activity change, negative = growth inhibition” value is on record?
A: -1.27% (inactive)

Q: With Cc1sc(NC(=O)c2ccc3ncsc3c2)c(C(N)=O)c1C as the compound, how does the “activity change, negative = growth inhibition” value read?
A: -20.7% (inactive)

Q: For O=C(N/N=C/c1ccc(Cl)c(Cl)c1)c1ccc2nc[nH]c2c1, which “activity change, negative = growth inhibition” value is on record?
A: -76.4% (inactive)

Q: For O=Cc1c(N2CCN(c3cccc(Cl)c3)CC2)nc2ccccn2c1=O, which “activity change, negative = growth inhibition” value is on record?
A: -27.9% (inactive)

Q: With Cc1cc(/C=C2\SC(=O)N(C)C2=O)c(C)n1-c1cccc(C(=O)O)c1 as the compound, how does the “activity change, negative = growth inhibition” value read?
A: -27.4% (inactive)

Q: Which “activity change, negative = growth inhibition” value does the source give for Cn1c(CC(=O)Nc2ccc(F)cc2)nnc1SCC(=O)NC1CCCCC1 here?
A: 2.42% (inactive)

Q: With C=CCOc1cccc(C2NC(=O)c3ccccc3O2)c1 (stereo not given) as the compound, how does the “activity change, negative = growth inhibition” value read?
A: 1.33% (inactive)

Q: With CC(C)CC(=O)Nc1nnc(S(=O)(=O)N(C)c2ccc(Cl)cc2)s1 as the compound, how does the Potency read?
A: inactive and 146 nM (active)

Q: For C/C(=N\NC(N)=S)c1ccncc1, which “activity change, negative = growth inhibition” value is on record?
A: -2.26% (inactive)

Q: With Cc1cccc2c(=O)n3c(nc12)CCCCC3 as the compound, how does the “activity change, negative = growth inhibition” value read?
A: -29.8% (inactive)

Q: With COc1cc(-c2nnc(NC(=O)C3=COCCO3)o2)cc(OC)c1OC as the compound, how does the “activity change, negative = growth inhibition” value read?
A: -0.0683% (inactive)

Q: With Cn1nccc1NC(=O)CC(CC(=O)O)c1ccccc1 (stereo not given) as the compound, how does the “activity change, negative = growth inhibition” value read?
A: 7.18% (inactive)

Q: With COc1ccc(CCNC(=O)COC(=O)C2CCCCC2)cc1 as the compound, how does the “activity change, negative = growth inhibition” value read?
A: -9% (inactive)

Q: Which “activity change, negative = growth inhibition” value does the source give for COc1cc(C(=O)N2CCN(C)CC2)cc(OC)c1OC here?
A: 9.33% (inactive)

Q: Which Potency does the source give for O=C(Nc1ccccc1C(F)(F)F)c1nc(S(=O)(=O)Cc2ccccc2F)ncc1Cl here?
A: 0.562 µM (active)

Q: For O=C(CCl)N(Cc1cccc([N+](=O)[O-])c1)c1cccc(Cl)c1, which Potency is on record?
A: 2.31 µM (active)

Q: Which “activity change, negative = growth inhibition” value does the source give for CCCCN1C(=O)C(=O)N(CC(=O)Nc2cccc(C(C)=O)c2)C1=O here?
A: 4.23% (inactive)

Q: For O=C(COC(=O)/C=C/c1ccc(OC(F)F)cc1)NC1CCCCC1, which “activity change, negative = growth inhibition” value is on record?
A: 0.0698% (inactive)

Q: With CN(C(=O)c1cccc([N+](=O)[O-])c1)c1ccccc1C(=O)NCc1ccccc1 as the compound, how does the “activity change, negative = growth inhibition” value read?
A: 2.21% (inactive)

Q: For CCOC(=O)C(=CNNc1ccsc1C(=O)OC)C(=O)OCC, which Potency is on record?
A: 18.4 µM (active)

Q: Which Potency does the source give for Cc1cc(C)c(NC(=O)C[N+](C)(C)CC(O)COc2cccc3ccccc23)c(C)c1 (stereo not given) here?
A: 18.4 µM (active)

Q: With O=C(NCc1nnnn1-c1ccc(Cl)cc1)c1ccc2c(c1)OCO2 as the compound, how does the “activity change, negative = growth inhibition” value read?
A: -14.2% (inactive)

Q: Which “activity change, negative = growth inhibition” value does the source give for Nc1ccc2[nH]c(=S)sc2c1 here?
A: -27.9% (inactive)

Q: For CC1(C)O[C@@H]2[C@H](O1)[C@@H](COS(=O)(=O)O)O[C@H]2n1ccc(=O)[nH]c1=O, which “activity change, negative = growth inhibition” value is on record?
A: 3.71% (inactive)

Q: Which “activity change, negative = growth inhibition” value does the source give for CN(C)c1ccc(NC(=O)CN2C3CCCC2CC(NC(=O)c2ccccc2)C3)cc1 (stereo not given) here?
A: -2% (inactive)

Q: Which Potency does the source give for CCc1cc(-c2nnn(CCC3COCCO3)c2CC)ccc1-c1cn(Cc2ccc3ccccc3c2)nn1 (stereo not given) here?
A: 5.8 µM (active)

Q: For CC(C)C[C@@H](NC(=O)[C@H]1CCCN1C(=O)Cc1ccccc1)C(N)=O (PhAc-[dP]-[dL]-NH2), which “activity change, negative = growth inhibition” value is on record?
A: -1.96% (inactive)

Q: With O=CN1CCN(C(=O)c2ccc3c(c2)OCO3)CC1 as the compound, how does the “activity change, negative = growth inhibition” value read?
A: -4.43% (inactive)

Q: For Cc1cccc(N2CCN(C(c3ccc(N(C)C)cc3)c3nnnn3C(C)(C)C)CC2)c1C (stereo not given), which “activity change, negative = growth inhibition” value is on record?
A: -11.5% (inactive)

Q: For COCCn1c(=O)c(-c2ccccc2)nc2cnc(N3CCOCC3)nc21, which “activity change, negative = growth inhibition” value is on record?
A: 1.6% (inactive)

Q: Which “activity change, negative = growth inhibition” value does the source give for COc1cc(N)c(Cl)cc1C(=O)OCC(=O)c1ccc2c(c1)NC(=O)CO2 here?
A: -24.7% (inactive)

Q: With COC(=O)c1ccc(CNC(=O)C2CCC(=O)N(Cc3cccc(F)c3)C2)cc1 (stereo not given) as the compound, how does the “activity change, negative = growth inhibition” value read?
A: 1.7% (inactive)

Q: With COc1ccc(/C=C/C(=O)c2cc(Br)ccc(=O)c2O)cc1 as the compound, how does the Potency read?
A: 14.6 µM (active)

Q: For Cc1ccc(NC(=O)CSc2nnc(COc3ccccc3C)o2)cc1, which “activity change, negative = growth inhibition” value is on record?
A: -0.121% (inactive)

Q: With CN(C)CCNC(=O)c1ccc(Cl)c2cc3ccccc3nc12 as the compound, how does the Potency read?
A: 0.164 µM (active)

Q: Which “activity change, negative = growth inhibition” value does the source give for CCCCc1nc(NCc2ccccc2)c(C#N)c2c1CCCC2 here?
A: -4.51% (inactive)

Q: Which “activity change, negative = growth inhibition” value does the source give for COc1ccnc2c1c(=O)n(Cc1cccc(F)c1)c(=O)n2C here?
A: -11.8% (inactive)

Q: Which “activity change, negative = growth inhibition” value does the source give for Cc1ccc(C)c(NS(=O)(=O)c2c(C)[nH]c(C)c2C(=O)N2CCCCC2)c1 here?
A: -4.6% (inactive)

Q: With CCCn1c(=N)n(CC(O)COc2ccccc2OC)c2ccccc21 (stereo not given) as the compound, how does the Potency read?
A: 11.6 µM (active)

Q: Which Potency does the source give for CN(CCO)S(=O)(=O)c1ccc2c(c1)C(=O)c1cc(S(=O)(=O)N(C)CCO)ccc1-2 here?
A: inactive

Q: Which “activity change, negative = growth inhibition” value does the source give for O=C(NC1CCN(C(=S)NCc2ccco2)CC1)c1ccc(F)cc1 here?
A: -14.3% (inactive)

Q: With Cc1ccc(-n2ncc3c(N4CCN(c5ccc(F)cc5)CC4)ncnc32)c(C)c1 as the compound, how does the Potency read?
A: 11.6 µM (active)

Q: With O=C(Nc1ccccc1Cl)N1CCN(c2ccc3nncn3n2)CC1 as the compound, how does the “activity change, negative = growth inhibition” value read?
A: 3.27% (inactive)

Q: With CCOc1ccc2c(c1)c(=O)c(S(=O)(=O)c1ccc(C)cc1)cn2CC as the compound, how does the Potency read?
A: 18.4 µM (active)

Q: For COc1ccc(C(=O)Nc2ccc(C(=O)NCC3CCCO3)cc2)c(OC)c1OC (stereo not given), which “activity change, negative = growth inhibition” value is on record?
A: 0.208% (inactive)

Q: Which “activity change, negative = growth inhibition” value does the source give for Cc1cc(Br)cn2c(Cc3ccccc3C(F)(F)F)c(C3CCCCC3)nc12 here?
A: -28.2% (inactive)

Q: Which “activity change, negative = growth inhibition” value does the source give for CC(C)[C@H](NC(=O)N1CC(=O)Nc2ccccc21)C(=O)N[C@@H](Cc1c[nH]c2ccccc12)C(=O)O here?
A: 8.26% (inactive)

Q: For Cc1ccc(S(=O)(=O)Nc2nc(C)cc(N/N=C/c3ccc(O)cc3)n2)cc1, which “activity change, negative = growth inhibition” value is on record?
A: -0.757% (inactive)

Q: Which “activity change, negative = growth inhibition” value does the source give for CCC(=O)Nc1ccc(C(=O)N2CCN(C(=O)c3ccco3)CC2)cc1 here?
A: -9.24% (inactive)

Q: For O=C(O)C1CCCN1C1=NS(=O)(=O)c2ccccc21 (stereo not given), which “activity change, negative = growth inhibition” value is on record?
A: 3.57% (inactive)
